Hits are enriched below; roughly 12% of the tested compounds scored in any of these assays.
G9a inh = qHTS Assay for Inhibitors of Histone Lysine Methyltransferase G9a. G9a H3K9 monomethylation, AlphaScreen, 2 h. Histone-lysine N-methyltransferase EHMT2 (Homo sapiens), Q96KQ7. Potency, µM (series often up to 102 µM), without a hit: at the highest dose activity, negative = inhibition, most hits filed as inhibitors. 350,000 compounds, 8.8% hits; further: on the % scale 0 is the no-effect control and ±100 the full control effect; nearly all actives have a fitted effect of over 75% in size
Target sequence (Q96KQ7 913-1193 limits assumed): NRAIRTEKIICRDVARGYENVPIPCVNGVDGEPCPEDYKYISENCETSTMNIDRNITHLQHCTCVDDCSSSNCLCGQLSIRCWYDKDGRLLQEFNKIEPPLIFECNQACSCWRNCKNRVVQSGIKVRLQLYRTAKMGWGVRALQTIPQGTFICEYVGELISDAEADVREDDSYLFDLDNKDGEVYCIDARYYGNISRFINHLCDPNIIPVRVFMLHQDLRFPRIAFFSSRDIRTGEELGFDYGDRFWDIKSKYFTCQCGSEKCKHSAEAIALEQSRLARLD
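Chemiluminescent proximity detection of H3K9 monomethylation, read after 10 min bead incubation in the dark. Reaction: 20 nM G9a, 500 nM biotin-H3K9 peptide, 20 uM SAM cofactor, 2 h, room temperature, following 15 min enzyme-compound preincubation.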
TDP1 inh = qHTS Assay for Inhibitors of Tyrosyl-DNA Phosphodiesterase (TDP1) | Potency, µM (top dose mostly 130 µM), for the others: at the top dose activity change, negative = inhibition, actives largely listed as inhibitors | 350,000 compounds, 0.28% hits | AID 485290, 2010 | recombinant TDP1, AlphaScreen DNA substrate cleavage; further: on the % scale 0 is the no-effect control and ±100 the full control effect; nearly all actives have a fitted effect of over 40% in size
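E. coli-derived human Tdp1, 1 nM final. Cpd preinc 15 min RT; substrate 15 nM final, 5 min RT; AS bead mix 10 ug/ml final, 10 min RT. Signal loss = tyrosine-FITC cleavage. No-enzyme wells = max signal.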
JMJD2A Tudor = qHTS Assay for Inhibitors of JMJD2A-Tudor Domain. Lysine-specific demethylase 4A (Homo sapiens), O75164. AlphaScreen JMJD2A-Tudor / H3K4me3 peptide binding. Potency, µM (titrated, usually from 114 µM), for inactives: at the top dose activity change, negative = inhibition, usual class: inhibitors. 390,000 compounds, 4.4% hits. AID 504339, 2011; further: on the % scale 0 is the no-effect control and ±100 the full control effect; nearly all actives have a fitted effect of over 50% in size
Sfp inh = qHTS Assay for Inhibitors of Bacillus subtilis Sfp phosphopantetheinyl transferase (PPTase); 4'-phosphopantetheinyl transferase ffp (Bacillus subtilis), Q9F4F7; Biochemical Sfp PPTase activity, qHTS; Potency, µM, inactives show largest response in the series, negative = inhibition, actives largely listed as inhibitors; 310,000 compounds, 3.5% hits; AID 1490, 2009;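 further: the enzyme is Sfp with the accession as filed and its product quenches rhodamine fluorescence; 0% = enzyme reaction without inhibitor and -100% = no enzyme wells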
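Sfp 15 nM + cpd, 15 min RT; start w/ rhodamine-CoA 5 uM, BHQ-2-YbbR 12.5 uM (final); 50 mM Hepes pH 7.6, 10 mM MgCl2, 0.01% NP-40, 0.01% BSA; read 525/598 nm at 0 and 30 min.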
HP1b binding inh = HTS for Inhibitors of HP1-beta Chromodomain Interactions with Methylated Histone Tails. AlphaScreen HP1-beta / biotin-H3K9me3 peptide binding. Potency, µM (series often up to 114 µM), inactives show at the top dose activity change, negative = inhibition, actives largely listed as inhibitors. 390,000 compounds, 0.56% hits. AID 540317, 2011; further: nearly all actives have a fitted effect of over 70% in size
Target sequence (P83916 whole entry, looked up): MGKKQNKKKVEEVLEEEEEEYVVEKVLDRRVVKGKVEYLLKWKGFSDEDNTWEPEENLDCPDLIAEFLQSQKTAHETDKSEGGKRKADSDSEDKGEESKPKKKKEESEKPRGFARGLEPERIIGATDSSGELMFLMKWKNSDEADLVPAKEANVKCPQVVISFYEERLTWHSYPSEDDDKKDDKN
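HP1-beta protein (50 nM final) preincubated 30 min at room temperature with biotinylated H3(1-18)K9me3 peptide (50 nM) in PBS pH 7.4, 0.01% Tween-20, then compound added for 30 min. AlphaScreen streptavidin donor/nickel chelate acceptor beads (10 ug/mL final), 30 min dark, luminescence read.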
BAZ2B inh = qHTS Assay for Inhibitors of BAZ2B | AlphaScreen BAZ2B-H3K14Ac peptide displacement | Potency, µM (highest dose often 114 µM), without a hit: top-dose activity change, negative = inhibition, most hits filed as inhibitors | Bromodomain adjacent to zinc finger domain protein 2B (Homo sapiens), Q9UIF8 | AID 504333, 2011 | 360,000 compounds, 4.4% hits; further: on the % scale 0 is the no-effect control and ±100 the full control effect; nearly all actives have a fitted effect of over 60% in size
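AlphaScreen displacement of biotin-H3(5-23)K14Ac peptide (50 nM final) from BAZ2B (50 nM final) in PBS pH 7.4, 0.01% Tween-20; complex preformed 30 min RT, then compounds (top 110 uM) 30 min RT, beads 20 min dark.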
An asterisk follows results filed as active; ? = inconclusive; · = no result shown; [ ] = dose if it differs, or a comment. The call rests on the fitted dose curve; in most records, active means well fitted curve in the direction sought with a large enough effect; inconclusive means small, poorly fitted or top-dose-only effect, or another doubt; inactive means no such curve, though single readings can be large; an effect the other way counts as inactive or inconclusive. Potency means the concentration at half of the fitted maximal effect.

SMILES | G9a inh | TDP1 inh | JMJD2A Tudor | Sfp inh | HP1b binding inh | BAZ2B inh
CCc1ccc(NC(=O)CN2C(=O)CSc3ccc(S(=O)(=O)N(C)C)cc32)cc1 | 2%[59 µM] | 5% | -9% | · | 9% | -10%
O=C(CC(c1ccccc1)c1ccco1)Nc1nccs1 (stereo not given) | 50µM* | -3% | -24% | -21% | 6% | ?
CC(C)c1onc(-c2c(Cl)cccc2Cl)c1COc1ccc(/C=C/c2cccc(C(=O)O)c2)c(Cl)c1 | · | -13% | · | -28% | · | ·
O=C(c1ccncc1)N1N=C(c2ccc(Cl)cc2)CC1c1ccccc1O (stereo not given) | 20µM* | 0% | ? | -82% | -11% | ?
Cc1ccc(OCc2nnc(SCc3nc4ccccc4[nH]3)n2Cc2ccco2)cc1 | 14µM* | 4% | ? | 13% | 11% | ?
CCOc1cc(NC(=O)C2CCCCC2)c(OCC)cc1NC(=O)c1ccccn1 | · | 0% | -8% | 3% | 27% | -9%
CCCCCCCCCCOC(=O)Cn1c(COc2ccccc2C)[n+](C)c2ccccc21 | -20% | · | -32% | 45µM* | 20% | 2%
CCOC(=O)/C(C#N)=N/Nc1ccc(S(=O)(=O)N2CCc3ccccc32)cc1 | ? | 8% | ? | 14% | ? | ?
CCN(CC)C(=O)c1c(-c2ccccc2)c(-c2ccccc2)nn(CC)c1=O | 17%[59 µM] | 7% | -6% | · | 91% | 28%
CNC(=O)Cn1nc(-c2ccc(C)cc2)c2ccccc2c1=O | 19%[59 µM] | · | ? | 5% | -3% | 1%
CSC1=C(C#N)C(c2ccccc2Cl)C2=C(N1)c1ccccc1C2=O (stereo not given) | 16µM* | 1% | 32µM* | -9% | ? | -31%[57.1 µM]
CCOC(=O)c1cnc(SCC(=O)N2CCC(C(N)=O)CC2)nc1N | 50µM* | 5% | 3% | -23% | 49% | -28%
COc1ccc(C2=NNC(=Nc3cc(S(=O)(=O)N(C)C)ccc3C)SC2)c(OC)c1 | -2% | 6% | -31% | ? | 15% | -17%
CCOC(=O)c1c(C(=O)OCC)c(C)n(N2C(=O)CSC2=S)c1C | -35%[59 µM] | 7% | -16% | 16µM* | 15% | -37%
Cc1cccc(NC(=O)CSc2nnc(NC(=O)Nc3ccccc3)s2)c1C | -6%[59 µM] | -8% | -5% | · | 18% | -1%
CCCCCCCCCn1c2c(c(=N)c3c1CCC3)CCC2 | ? | 4% | ? | -8% | 15% | 7%
COc1ccc(NC(=O)CCS(=O)(=O)c2cccc3nonc23)cc1 | -44% | 5% | -10% | 9% | 24% | -7%
O=S(=O)(c1ccc(Cl)s1)N1CCN(Cc2ccccc2)CC1 | -3%[59 µM] | -1% | 25% | 2% | 76% | 19%
CCCCNC(=S)NCCCN(Cc1ccc(Cl)c(Cl)c1)c1ccc(Br)cn1 | · | · | -30% | · | · | ·
Cc1ccc(Cl)cc1Nc1nn2c(=O)c3ccc(C(=O)NC4CCCCC4)cc3nc2s1 | -20%[59 µM] | 3% | -11% | · | 1% | -18%
CNC(=S)N(CCc1c(C)[nH]c2ccc(C)cc12)Cc1cc(OC)c(OC)c(OC)c1 | 50µM* | 8% | ? | 1% | -14% | 40µM*
COc1ccc(OC)c(-n2c(C)cc(C=O)c2C)c1 | -29% | 9% | -18% | 9% | 18% | -37%
CCOc1ccc(NC(=O)c2ccc3c(c2)OCCO3)cc1S(=O)(=O)N(CC)CC | 23%[2.33 µM] | -2%[56.1 µM] | -21% | · | 30% | -33%
Cc1ccc(C2C(=O)c3ccccc3C2=O)cc1 | ? | · | -15% | 2% | 1% | ?
O=C(c1ccc2c3c(cccc13)CC2)C1CCCN(Cc2ccncc2)C1 (stereo not given) | ? | 1% | 56µM* | -6% | -8% | ?
SMILES | G9a inh | TDP1 inh | JMJD2A Tudor | Sfp inh | HP1b binding inh | BAZ2B inh
Cc1ccc(N(CC(O)Cn2c3ccccc3c3ccccc32)S(C)(=O)=O)cc1 (stereo not given) | 17%[12.7 µM] | 4% | -24% | 2% | 7% | -1%
O=C(NC1CC(=O)N(c2cccc(F)c2)C1)c1ccc(S(=O)(=O)N2CCOCC2)cc1 (stereo not given) | -5%[59 µM] | -3% | -8% | · | -9% | -1%
CCOC(=O)c1cccc(NC(=O)/C=C/c2ccc3c(c2)OCO3)c1 | 9%[59 µM] | 3% | 1%[57.1 µM] | 79µM* | 34% | 5%
CCN(CC)c1ccc2cc(-c3nc(-c4ccccc4)no3)c(=O)oc2c1 | 57%[59 µM] | -5% | 1% | · | 25% | 1%
COc1ccc(CC(=O)OCC(=O)Nc2cccc(C(C)=O)c2)cc1OC | 12% | -6% | -16% | · | -2% | 12%
O=C(Nc1cc(S(=O)(=O)Nc2ccc(Cl)cc2)ccc1O)c1ccc(S(=O)(=O)N2CCCCCC2)cc1 | -115%[59 µM] | 3% | -21% | 3.2µM* | -18% | ?
COc1ccc(-c2nnc(OCc3nc4ccccc4n3C)c3ccccc23)cc1 | -1%[59 µM] | 5% | 50µM* | 3% | 3% | -35%
Cc1nn(Cc2ccc(C(=O)NC(C)(C)C)o2)c(C)c1Br | ? | 4% | -5% | 56µM* | 45% | -5%
COc1ccc(Nc2ncnc3c2cnn3Cc2ccccc2)cc1 | 50µM* | 0% | 89µM* | -3% | 2% | 79µM*
CC1(C)CC(=O)C(N=Nc2ccc(-c3ccccc3)cc2)=C(O)C1 | -12% | 2% | ? | 25% | 10% | -18%
Cc1cc(=O)oc2cc(O)cc(OCc3ccccc3)c12 | · | · | -14% | · | 45% | ·
O=C(O)CN1C(=O)C2C3CC(C2C1=O)C1C(c2ccc(F)cc2)c2sc(=O)[nH]c2SC31 (stereo not given) | 45µM* | 0% | -13% | 45µM* | 14% | 2%
Cc1ccc(S(=O)(=O)ON2C(=O)c3ccccc3C2=O)c(C)c1 | 7.9µM* | 0% | 50µM* | 10µM* | 45µM* | 13%
O=C(O)c1ccc(/C=N/Nc2ncc(C(F)(F)F)cc2Cl)cc1 | 32µM* | ? | -13% | 28µM* | 32% | -17%
CCOCCCNCC(=O)Nc1ccccc1N1CCOCC1 | 11µM* | 0% | 4µM* | -25% | ? | 35µM*
Cc1nn(-c2ccccn2)c2c1C(c1c(F)cccc1Cl)C1=C(N2)c2ccccc2C1=O (stereo not given) | ? | 6% | · | -27% | · | 8.9µM*
COc1ccc(CNC(=O)CN(C(=O)CCC(=O)Nc2ccccn2)c2ccc(C)cc2)cc1 | -14% | 11% | 56µM* | 4% | 9% | 1%
Cc1cccc(NC(=S)NN2CCN(C)CC2)c1C | 29%[59 µM] | 4% | -6% | -5% | 26% | 12%
CCOc1ccc(/C=N/n2c(C3CCCCC3)n[nH]c2=S)cc1 | 28µM* | · | ? | ? | 9% | 0%
CN1CCN(c2ncnc3ccc(-c4ccccc4Cl)cc23)CC1 | 18%[0.501 µM] | · | · | 8% | · | ·
COc1cc(C(C(=O)NC2CCCC2)N(C(=O)Cc2cccs2)C2CC2)cc(OC)c1OC (stereo not given) | 0% | -2% | -30% | 13% | -10% | -3%
Nc1c(C(=O)NCCc2ccccc2)sc2nc(N3CCOCC3)c3c(c12)CCCC3 | 16µM* | 0% | -6% | 22µM* | 79% | -1%
